# Source: PubChem (The Scripps Research Institute Molecular Screening Center)
# Shown is part of a subset that was picked to be rich in hits.
# SF1 inhibitor: blocks the human nuclear receptor SF-1; Q13285; hit rate 0.55% among 65,000; CHO-K1 Gal4-SF-1 LBD luciferase reporter; inhibition, % at 10 µM;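 active means inhibition above the mean inhibition of all tested compounds plus 3 SD, cut at about 48% in these data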;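 further: 0% = SF-1 transfected cells with DMSO and 100% = mock-transfected cells lacking SF-1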
# Target sequence (Q13285 whole entry, looked up, the tested form may be a part): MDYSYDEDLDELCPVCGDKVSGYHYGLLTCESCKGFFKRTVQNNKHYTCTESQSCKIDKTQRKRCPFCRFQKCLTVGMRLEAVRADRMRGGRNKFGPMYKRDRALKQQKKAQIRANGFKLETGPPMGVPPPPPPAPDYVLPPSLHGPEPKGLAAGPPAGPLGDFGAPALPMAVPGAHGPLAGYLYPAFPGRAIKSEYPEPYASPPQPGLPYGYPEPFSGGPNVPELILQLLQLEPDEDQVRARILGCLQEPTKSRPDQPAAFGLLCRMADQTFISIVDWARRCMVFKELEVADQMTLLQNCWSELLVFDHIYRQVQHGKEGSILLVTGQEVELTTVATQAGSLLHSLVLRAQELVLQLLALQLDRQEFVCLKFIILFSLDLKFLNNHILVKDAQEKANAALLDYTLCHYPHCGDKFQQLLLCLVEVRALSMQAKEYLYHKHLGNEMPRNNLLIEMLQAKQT
# Starred values were filed as active, the others as inactive.
SMILES,SF1 inhibitor
O=C1C2CCN(CC2)[C@@H]1Cc1ccc2ccccc2c1O,-7
CN1C(=O)C(C2(C#N)CCCCC2)C(=O)N(C)C1=O,-13
CCOC(C(=O)OCC(O)CN(CC)CC)(c1ccccc1)c1ccccc1 (stereo unspecified),-6
Cc1ccc2cc3cc(C(=O)N4CCC5(CC4)OCCO5)oc3nc2c1,-13
Cc1cccc(NC(=O)CSc2nnc([C@@H](N)Cc3c[nH]c4ccccc34)o2)c1C,-13
COc1cccc(C2=NOC(C(=O)N3CCC4(CC3)OCCO4)C2)c1 (stereo unspecified),-56
COc1ccc(C2C(C(=O)N3CCC4(CC3)OCCO4)c3cc(OC)c(OC)cc3C(=O)N2C)cc1 (stereo unspecified),12
O=C(Cc1ccccc1)N1CCN(CC2CC=CCC2)CC1 (stereo unspecified),12
CCn1nc(-c2ccccc2)nc2c(=O)n(C)c(=O)nc1-2,95*
CCn1c(=O)cc(OCC(=O)N2CCN(Cc3ccc4c(c3)OCO4)CC2)c2ccccc21,17
CC(C(N)=O)N1CC(c2ccccc2)CC1=O (stereo unspecified),-12
CCCCn1c(O)c(C(C)=Nc2cccc(C(=O)O)c2)c(=O)[nH]c1=O,-10
O=C(Cn1c2c(c(-c3ccccc3Cl)cc1=O)CCC2)N1CCC2(CC1)OCCO2,15
C[C@H]1CCC/C=C/C2C[C@H](O)CC2[C@H](O)/C=C/C(=O)O1 (stereo partly specified),80*
Cn1ncnc2c(=O)n(C)c(=O)nc1-2,96*
